Consider 1 sequence from publication PMC7862700, “An all-to-all approach to the identification of sequence-specific readers for epigenetic DNA modifications on cytosine”.

Holding throughout (assay): DAPPL (digital affinity profiling via proximity ligation, sequencing); 10 mM Tris-HCl pH 7.5, 50 mM NaCl, 1 mM DTT, 4% glycerol, room temperature, 30 min; GST-TFs on glutathione beads, 16-mer random dsDNA library, 0.1% formaldehyde crosslink after washing; high values mean tight binding
In one test the target is T1, FEV (Homo sapiens, UniProt Q99581 1-238).
T1 sequence: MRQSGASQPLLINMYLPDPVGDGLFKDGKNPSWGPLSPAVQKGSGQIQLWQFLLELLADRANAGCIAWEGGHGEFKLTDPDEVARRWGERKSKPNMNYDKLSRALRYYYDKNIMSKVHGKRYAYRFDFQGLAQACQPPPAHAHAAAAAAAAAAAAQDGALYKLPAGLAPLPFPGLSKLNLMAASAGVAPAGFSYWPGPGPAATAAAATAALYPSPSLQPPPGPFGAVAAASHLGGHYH
The settings on record: protein: recombinant; tags: N-terminal GST; dsDNA, one strand shown. Put shortly: (§1)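 Beads coated with glutathione captured GST-fused human transcription factors that had been expressed in yeast, and the factors were then given DNA barcodes and pooled with a tag-only sample. The pools were incubated with 200 nmole of a random double-stranded 16-mer DNA library in Tris/NaCl/DTT/glycerol buffer for 30 min at room temperature, washed, crosslinked with 0.1% formaldehyde and proximity-ligated with BsaI/T4 ligase at 37 °C for 1 h. PCR amplification and Illumina NextSeq500 sequencing came last. Binding signal is each hexamer's read frequency for a factor divided by its frequency for the tag-only sample.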

In a further test the target is ETV5 (Homo sapiens, UniProt P41161 1-510). The settings on record: protein: recombinant; tags: N-terminal GST; dsDNA, one strand shown. Put shortly: as §1
The target of the next test is HSF1 (Homo sapiens, UniProt Q00613 1-529). The settings on record: protein: recombinant; tags: N-terminal GST; chain copies: 3; dsDNA, one strand shown. Put shortly: as §1
The target in another test is T2, SPIC (Homo sapiens, UniProt Q8N5J4 1-248).
T2 sequence: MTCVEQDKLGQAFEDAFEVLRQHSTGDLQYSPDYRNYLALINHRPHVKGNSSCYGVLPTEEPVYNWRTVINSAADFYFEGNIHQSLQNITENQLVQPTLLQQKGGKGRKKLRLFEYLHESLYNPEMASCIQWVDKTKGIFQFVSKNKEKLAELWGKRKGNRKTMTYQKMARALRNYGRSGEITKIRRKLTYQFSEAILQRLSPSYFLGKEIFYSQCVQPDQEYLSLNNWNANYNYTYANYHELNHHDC
The following applies: protein: recombinant; tags: N-terminal GST; dsDNA, one strand shown. The gist of the method:
as §1

In a further test the target is ELF4 (Homo sapiens, UniProt Q99607 1-663). The following applies: protein: recombinant; tags: N-terminal GST; dsDNA, one strand shown. The gist of the method:
as §1

In another test the target is T3, ELK4 (Homo sapiens, UniProt P28324-2 1-405).
T3 sequence: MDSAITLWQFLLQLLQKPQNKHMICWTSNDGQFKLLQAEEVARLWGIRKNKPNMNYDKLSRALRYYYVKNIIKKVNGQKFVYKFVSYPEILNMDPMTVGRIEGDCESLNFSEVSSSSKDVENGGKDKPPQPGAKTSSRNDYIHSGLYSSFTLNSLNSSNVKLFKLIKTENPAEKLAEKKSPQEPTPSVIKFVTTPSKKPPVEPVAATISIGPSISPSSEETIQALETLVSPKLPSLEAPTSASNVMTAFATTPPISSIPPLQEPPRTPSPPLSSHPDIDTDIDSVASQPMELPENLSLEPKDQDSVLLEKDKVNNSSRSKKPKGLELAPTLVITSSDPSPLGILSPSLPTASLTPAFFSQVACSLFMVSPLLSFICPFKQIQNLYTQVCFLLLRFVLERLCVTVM
The following applies: protein: recombinant; tags: N-terminal GST; dsDNA, one strand shown. Put shortly:
as §1

Another test deals with T4, ETV2 (Homo sapiens, UniProt O00321 1-342).
T4 sequence: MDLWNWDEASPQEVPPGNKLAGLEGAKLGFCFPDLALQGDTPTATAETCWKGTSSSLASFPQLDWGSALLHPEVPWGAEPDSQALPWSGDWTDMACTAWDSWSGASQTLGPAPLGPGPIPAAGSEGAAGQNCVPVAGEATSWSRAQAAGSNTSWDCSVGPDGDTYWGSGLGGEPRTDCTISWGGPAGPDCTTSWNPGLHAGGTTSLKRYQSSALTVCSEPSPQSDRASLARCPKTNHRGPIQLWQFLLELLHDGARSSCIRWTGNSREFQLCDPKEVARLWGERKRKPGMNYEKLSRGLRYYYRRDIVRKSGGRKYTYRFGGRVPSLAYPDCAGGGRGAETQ
The settings on record: protein: recombinant; tags: N-terminal GST; dsDNA, one strand shown. Put shortly: as §1

In another test the target is T5, ELF3 (Homo sapiens, UniProt P78545 1-371).
T5 sequence: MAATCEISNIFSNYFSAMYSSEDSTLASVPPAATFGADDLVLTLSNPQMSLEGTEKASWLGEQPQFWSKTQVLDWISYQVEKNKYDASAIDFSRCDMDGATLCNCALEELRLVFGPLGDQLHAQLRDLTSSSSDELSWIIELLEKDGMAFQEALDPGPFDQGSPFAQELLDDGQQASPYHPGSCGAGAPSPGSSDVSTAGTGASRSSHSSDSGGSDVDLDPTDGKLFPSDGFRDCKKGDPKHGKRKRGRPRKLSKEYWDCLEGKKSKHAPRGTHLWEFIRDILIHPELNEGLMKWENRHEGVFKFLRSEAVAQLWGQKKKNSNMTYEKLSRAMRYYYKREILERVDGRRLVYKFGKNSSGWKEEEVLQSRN
The settings on record: protein: recombinant; tags: N-terminal GST; dsDNA, one strand shown. Put shortly:
as §1

The target of a further test is CRX (Homo sapiens, UniProt O43186 1-299). The settings on record: protein: recombinant; tags: N-terminal GST; dsDNA, one strand shown. The gist of the method:
as §1

The target of a further test is ETV1 (Homo sapiens, UniProt P50549 1-477). The following applies: protein: recombinant; tags: N-terminal GST; dsDNA, one strand shown. The gist of the method: as §1
In the next test the target is T6, ERF (Homo sapiens, UniProt P50548 1-548).
T6 sequence: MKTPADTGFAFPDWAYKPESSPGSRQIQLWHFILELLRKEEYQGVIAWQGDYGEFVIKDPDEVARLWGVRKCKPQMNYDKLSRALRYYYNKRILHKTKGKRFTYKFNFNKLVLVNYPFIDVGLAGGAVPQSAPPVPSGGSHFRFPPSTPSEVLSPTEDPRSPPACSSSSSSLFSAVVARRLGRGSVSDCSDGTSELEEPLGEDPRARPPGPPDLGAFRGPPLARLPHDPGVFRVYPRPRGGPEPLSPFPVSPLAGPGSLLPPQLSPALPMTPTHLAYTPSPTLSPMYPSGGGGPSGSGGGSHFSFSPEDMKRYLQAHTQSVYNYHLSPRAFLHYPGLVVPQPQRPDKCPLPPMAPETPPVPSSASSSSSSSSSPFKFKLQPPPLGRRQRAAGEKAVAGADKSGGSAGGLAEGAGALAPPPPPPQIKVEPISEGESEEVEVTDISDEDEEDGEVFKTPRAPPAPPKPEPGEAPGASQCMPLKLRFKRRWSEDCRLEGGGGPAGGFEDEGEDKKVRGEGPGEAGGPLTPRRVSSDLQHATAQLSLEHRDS
The following applies: protein: recombinant; tags: N-terminal GST; dsDNA, one strand shown. The gist of the method: as §1

For a further test, the target named is T7, ETV3L (Homo sapiens, UniProt Q6ZN32 1-361).
T7 sequence: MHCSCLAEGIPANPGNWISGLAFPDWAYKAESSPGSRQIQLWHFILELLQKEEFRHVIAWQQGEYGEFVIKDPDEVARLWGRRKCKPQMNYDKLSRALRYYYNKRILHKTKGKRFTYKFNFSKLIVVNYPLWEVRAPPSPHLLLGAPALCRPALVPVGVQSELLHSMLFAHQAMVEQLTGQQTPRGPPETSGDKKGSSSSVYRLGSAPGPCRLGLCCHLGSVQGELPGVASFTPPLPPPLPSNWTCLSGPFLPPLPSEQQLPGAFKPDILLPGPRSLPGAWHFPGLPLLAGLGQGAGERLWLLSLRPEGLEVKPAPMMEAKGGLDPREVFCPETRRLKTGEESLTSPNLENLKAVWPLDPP
The following applies: protein: recombinant; tags: N-terminal GST; dsDNA, one strand shown. The gist of the method:
as §1

A further test has as its target T8, ETS2 (Homo sapiens, UniProt P15036 1-469).
T8 sequence: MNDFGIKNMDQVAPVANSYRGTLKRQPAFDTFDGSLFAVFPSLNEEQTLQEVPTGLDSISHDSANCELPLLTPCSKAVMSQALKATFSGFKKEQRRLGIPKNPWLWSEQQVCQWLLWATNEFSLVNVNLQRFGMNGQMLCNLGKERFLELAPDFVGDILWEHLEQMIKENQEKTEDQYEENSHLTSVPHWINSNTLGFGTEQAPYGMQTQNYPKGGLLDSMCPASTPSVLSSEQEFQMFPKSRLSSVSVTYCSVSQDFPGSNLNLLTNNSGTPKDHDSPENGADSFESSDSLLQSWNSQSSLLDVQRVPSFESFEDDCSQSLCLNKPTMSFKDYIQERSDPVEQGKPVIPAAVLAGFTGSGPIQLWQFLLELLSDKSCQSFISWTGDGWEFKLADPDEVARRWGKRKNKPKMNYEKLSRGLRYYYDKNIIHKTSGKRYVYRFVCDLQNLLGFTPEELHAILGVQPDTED
The settings on record: protein: recombinant; tags: N-terminal GST; dsDNA, one strand shown. Put shortly: as §1

The target in another test is T9, SPDEF (Homo sapiens, UniProt O95238 1-335).
T9 sequence: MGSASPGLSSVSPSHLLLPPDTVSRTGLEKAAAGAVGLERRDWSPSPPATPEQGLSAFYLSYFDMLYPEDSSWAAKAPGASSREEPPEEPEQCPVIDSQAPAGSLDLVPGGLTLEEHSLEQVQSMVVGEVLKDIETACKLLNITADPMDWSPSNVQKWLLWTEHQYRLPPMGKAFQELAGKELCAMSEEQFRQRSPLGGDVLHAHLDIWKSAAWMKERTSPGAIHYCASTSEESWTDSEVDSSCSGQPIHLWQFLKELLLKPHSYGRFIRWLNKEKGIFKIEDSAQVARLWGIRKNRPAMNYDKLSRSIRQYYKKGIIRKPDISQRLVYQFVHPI
The following applies: protein: recombinant; tags: N-terminal GST; dsDNA, one strand shown. Put shortly:
as §1

In a further test the target is T10, ETV7 (Homo sapiens, UniProt Q9Y603 1-341).
T10 sequence: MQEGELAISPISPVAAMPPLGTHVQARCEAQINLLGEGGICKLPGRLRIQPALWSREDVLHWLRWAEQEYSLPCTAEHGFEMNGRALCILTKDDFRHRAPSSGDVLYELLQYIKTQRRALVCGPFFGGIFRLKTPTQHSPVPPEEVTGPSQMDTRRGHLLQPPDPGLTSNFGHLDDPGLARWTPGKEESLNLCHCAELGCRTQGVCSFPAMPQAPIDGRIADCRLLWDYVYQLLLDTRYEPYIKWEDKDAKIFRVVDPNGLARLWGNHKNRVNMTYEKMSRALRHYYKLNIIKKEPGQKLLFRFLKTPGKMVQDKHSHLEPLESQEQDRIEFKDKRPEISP
The settings on record: protein: recombinant; tags: N-terminal GST; dsDNA, one strand shown. Put shortly:
as §1

In the next test the target is T11, ELF5 (Homo sapiens, UniProt Q9UKW6-2 1-255).
T11 sequence: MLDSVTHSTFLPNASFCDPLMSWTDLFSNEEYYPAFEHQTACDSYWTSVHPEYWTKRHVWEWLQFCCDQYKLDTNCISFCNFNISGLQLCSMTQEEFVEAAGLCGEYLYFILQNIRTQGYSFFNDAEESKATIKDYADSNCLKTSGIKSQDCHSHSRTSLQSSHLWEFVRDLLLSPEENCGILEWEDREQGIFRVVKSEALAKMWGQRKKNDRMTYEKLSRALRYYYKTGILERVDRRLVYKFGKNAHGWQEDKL
The settings on record: protein: recombinant; tags: N-terminal GST; dsDNA, one strand shown. Put shortly:
as §1

A further test addresses T12, ETV3 (Homo sapiens, UniProt P41162-2 1-143).
T12 sequence: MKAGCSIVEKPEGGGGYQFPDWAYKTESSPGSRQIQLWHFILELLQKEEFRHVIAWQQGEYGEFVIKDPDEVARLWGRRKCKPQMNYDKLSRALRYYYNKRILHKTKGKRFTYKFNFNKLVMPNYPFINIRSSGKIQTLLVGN
The settings on record: protein: recombinant; tags: N-terminal GST; dsDNA, one strand shown. Put shortly: as §1

For the next test, the target named is ETV6 (Homo sapiens, UniProt P41212 1-452). The following applies: protein: recombinant; tags: N-terminal GST; dsDNA, one strand shown. The gist of the method: as §1
ETV6, sequence (P41212 whole entry): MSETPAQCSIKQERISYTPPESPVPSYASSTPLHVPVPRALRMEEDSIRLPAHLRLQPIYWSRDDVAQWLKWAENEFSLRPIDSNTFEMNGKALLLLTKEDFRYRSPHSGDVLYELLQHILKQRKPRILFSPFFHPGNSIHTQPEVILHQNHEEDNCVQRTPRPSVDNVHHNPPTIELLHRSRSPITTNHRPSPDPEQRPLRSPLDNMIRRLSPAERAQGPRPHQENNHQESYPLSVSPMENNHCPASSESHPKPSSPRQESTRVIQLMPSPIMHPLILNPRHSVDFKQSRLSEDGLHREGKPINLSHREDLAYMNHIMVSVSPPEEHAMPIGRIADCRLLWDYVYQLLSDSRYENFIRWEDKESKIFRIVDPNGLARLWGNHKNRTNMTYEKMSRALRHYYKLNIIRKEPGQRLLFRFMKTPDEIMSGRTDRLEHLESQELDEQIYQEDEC

ETV5, sequence (P41161 whole entry): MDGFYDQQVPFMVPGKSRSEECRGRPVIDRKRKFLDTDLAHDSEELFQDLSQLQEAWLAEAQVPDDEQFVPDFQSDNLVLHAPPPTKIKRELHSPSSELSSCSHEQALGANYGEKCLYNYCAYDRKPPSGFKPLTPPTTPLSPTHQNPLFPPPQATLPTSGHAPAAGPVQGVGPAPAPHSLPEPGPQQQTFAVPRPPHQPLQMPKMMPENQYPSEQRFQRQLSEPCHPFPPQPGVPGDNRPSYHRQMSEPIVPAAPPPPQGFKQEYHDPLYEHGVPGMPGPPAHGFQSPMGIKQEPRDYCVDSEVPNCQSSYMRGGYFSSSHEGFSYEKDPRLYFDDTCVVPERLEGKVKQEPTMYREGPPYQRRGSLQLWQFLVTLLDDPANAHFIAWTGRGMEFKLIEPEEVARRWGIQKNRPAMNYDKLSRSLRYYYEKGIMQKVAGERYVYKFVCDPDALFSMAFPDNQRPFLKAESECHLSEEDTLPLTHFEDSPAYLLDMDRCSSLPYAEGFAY
HSF1, sequence (Q00613 whole entry): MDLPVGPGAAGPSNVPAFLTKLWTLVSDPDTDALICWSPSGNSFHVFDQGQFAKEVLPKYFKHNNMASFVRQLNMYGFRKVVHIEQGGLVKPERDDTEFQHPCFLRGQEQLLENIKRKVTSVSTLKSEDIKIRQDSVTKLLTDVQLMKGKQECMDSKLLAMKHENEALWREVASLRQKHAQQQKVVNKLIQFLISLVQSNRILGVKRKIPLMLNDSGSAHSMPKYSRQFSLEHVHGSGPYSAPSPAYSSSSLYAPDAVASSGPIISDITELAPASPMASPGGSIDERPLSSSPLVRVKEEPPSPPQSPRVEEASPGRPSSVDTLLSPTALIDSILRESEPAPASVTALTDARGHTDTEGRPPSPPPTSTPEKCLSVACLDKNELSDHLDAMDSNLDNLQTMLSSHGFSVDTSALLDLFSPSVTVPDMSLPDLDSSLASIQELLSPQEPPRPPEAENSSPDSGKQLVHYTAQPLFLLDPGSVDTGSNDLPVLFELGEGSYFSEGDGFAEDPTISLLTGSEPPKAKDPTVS
ELF4, sequence (Q99607 whole entry): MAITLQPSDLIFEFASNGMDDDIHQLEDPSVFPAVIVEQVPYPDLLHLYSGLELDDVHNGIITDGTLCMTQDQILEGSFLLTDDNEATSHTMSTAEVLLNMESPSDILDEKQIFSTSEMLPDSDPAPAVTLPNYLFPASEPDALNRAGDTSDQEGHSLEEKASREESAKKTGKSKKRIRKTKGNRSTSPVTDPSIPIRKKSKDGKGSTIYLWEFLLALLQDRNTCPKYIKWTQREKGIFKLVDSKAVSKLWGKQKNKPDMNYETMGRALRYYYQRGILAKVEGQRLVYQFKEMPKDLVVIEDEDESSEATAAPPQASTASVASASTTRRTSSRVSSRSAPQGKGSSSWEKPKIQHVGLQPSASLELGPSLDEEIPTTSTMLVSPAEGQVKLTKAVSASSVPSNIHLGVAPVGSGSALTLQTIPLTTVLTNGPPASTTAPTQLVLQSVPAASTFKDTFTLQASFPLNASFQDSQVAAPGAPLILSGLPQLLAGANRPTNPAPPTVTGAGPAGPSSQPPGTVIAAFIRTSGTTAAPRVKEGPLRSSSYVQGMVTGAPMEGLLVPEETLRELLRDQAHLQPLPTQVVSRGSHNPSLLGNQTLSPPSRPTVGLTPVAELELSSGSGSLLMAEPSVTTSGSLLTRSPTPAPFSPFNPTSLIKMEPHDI
ETV1, sequence (P50549 whole entry): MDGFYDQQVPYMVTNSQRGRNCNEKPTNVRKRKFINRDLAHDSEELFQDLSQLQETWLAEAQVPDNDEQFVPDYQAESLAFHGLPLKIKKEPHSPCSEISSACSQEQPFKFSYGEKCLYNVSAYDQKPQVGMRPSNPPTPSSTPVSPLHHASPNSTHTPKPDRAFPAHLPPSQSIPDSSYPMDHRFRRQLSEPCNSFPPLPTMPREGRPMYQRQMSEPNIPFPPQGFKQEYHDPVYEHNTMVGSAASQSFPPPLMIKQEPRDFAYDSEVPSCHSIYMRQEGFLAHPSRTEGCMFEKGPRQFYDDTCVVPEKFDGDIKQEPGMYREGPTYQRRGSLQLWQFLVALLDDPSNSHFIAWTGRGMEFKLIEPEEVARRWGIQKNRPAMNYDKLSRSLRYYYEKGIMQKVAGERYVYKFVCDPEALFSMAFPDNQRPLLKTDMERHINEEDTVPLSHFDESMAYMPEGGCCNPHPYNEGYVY
CRX, sequence (O43186 whole entry): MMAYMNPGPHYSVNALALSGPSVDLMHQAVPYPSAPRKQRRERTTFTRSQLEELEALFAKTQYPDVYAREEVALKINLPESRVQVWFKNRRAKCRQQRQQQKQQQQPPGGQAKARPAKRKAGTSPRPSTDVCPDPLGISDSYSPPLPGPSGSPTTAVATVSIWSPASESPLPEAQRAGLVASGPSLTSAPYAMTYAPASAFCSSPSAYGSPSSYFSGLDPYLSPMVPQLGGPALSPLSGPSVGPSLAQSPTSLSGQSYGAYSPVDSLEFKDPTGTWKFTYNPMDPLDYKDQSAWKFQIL

As to CCCAAT, the binding signal is 1.27 fold enrichment (6-mer frequency, TF over GST control) with FEV; 1.34 fold enrichment (6-mer frequency, TF over GST control) with ETV5; 1.1 fold enrichment (6-mer frequency, TF over GST control) with HSF1; 1.27 fold enrichment (6-mer frequency, TF over GST control) in the test with SPIC; 1.32 fold enrichment (6-mer frequency, TF over GST control) with ELF4; 1.24 fold enrichment (6-mer frequency, TF over GST control) with ELK4. Besides, the binding signal with ETV2 was 1.3 fold enrichment (6-mer frequency, TF over GST control); with ELF3, 1.32 fold enrichment (6-mer frequency, TF over GST control); with CRX, 1.19 fold enrichment (6-mer frequency, TF over GST control); with ETV1, 1.19 fold enrichment (6-mer frequency, TF over GST control); in the test with ERF, 1.18 fold enrichment (6-mer frequency, TF over GST control); with ETV3L, 1.27 fold enrichment (6-mer frequency, TF over GST control). Moreover, the binding signal with ETS2 is 1.22 fold enrichment (6-mer frequency, TF over GST control); in the test with SPDEF it was 1.29 fold enrichment (6-mer frequency, TF over GST control); with ETV7, 1.15 fold enrichment (6-mer frequency, TF over GST control); in the test with ELF5 it was 1.23 fold enrichment (6-mer frequency, TF over GST control); in the test with ETV3 it was 1.18 fold enrichment (6-mer frequency, TF over GST control); with ETV6 it was 1.28 fold enrichment (6-mer frequency, TF over GST control).
